The term AC50 denotes the concentration giving half of the maximal activity seen.

This passage reports AC50 and outcome results from PubChem BioAssay (EPA / NIEHS).

Several values for one entry are separate records, joined by “and”; a condition that tells them apart may be missing. Equal values may be shown once. More than one record can exist for a structure, and the calls need not agree. Activity calls are given as the source filed them. The calls were made as follows: active = hit-call score of the fitted dose curve at least 0.9, where 1 is the maximum; inactive = score below 0.9.

Common to all, as to details: mRNA level, 48 h; actives raise or lower the signal
Read-out in experiment [1]: growth arrest and DNA damage 45 (GADD45A), GADD45A (gene 1647)
Description: LTEA_HepaRG_GADD45A: Life Technologies and Expression Analysis (LTEA) Assay for growth arrest and DNA damage 45 (GADD45A) using HepaRG (AID 2283458). An outline of the steps:
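Eight-point concentration-response in HepaRG cells: 48 h chemical exposure, 0.5% DMSO vehicle, top dose 100 uM. Normalized qRT-PCR mRNA readout with bidirectional fitting relative to DMSO.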

Read-out in experiment [2]: Forkhead box O3 (FOXO3), FOXO3 (gene 2309)
Description: LTEA_HepaRG_FOXO3: Life Technologies and Expression Analysis (LTEA) Assay for Forkhead box O3 (FOXO3) using HepaRG (AID 2283459). An outline of the steps:
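FOXO3 transcript measured by qRT-PCR (normalized to ACTB, GAPDH, POLR2A) after 48 h exposure of HepaRG cells in serum-free induction medium. Duplicates, eight half-log concentrations up to 100 uM, 0.5% DMSO; gain or loss fitted against DMSO.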

Read-out in experiment [3]: ABC Transporter (ABCB1), ABCB1 (gene 5243)
Description: LTEA_HepaRG_ABCB1: Life Technologies and Expression Analysis (LTEA) Assay for ABC Transporter (ABCB1) using HepaRG (AID 2283460). An outline of the steps: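 ABCB1 transcript level measured by TaqMan qRT-PCR against three housekeeping genes after 48 h chemical exposure of differentiated HepaRG cells. Top concentration 100 uM, half-log steps, eight points, 0.5% DMSO vehicle; bidirectional fit relative to DMSO.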

Read-out in experiment [4]: growth arrest and DNA damage 45 (GADD45B), GADD45B (gene 4616)
Description: LTEA_HepaRG_GADD45B: Life Technologies and Expression Analysis (LTEA) Assay for growth arrest and DNA damage 45 (GADD45B) using HepaRG (AID 2283461). An outline of the steps: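 Human HepaRG monolayers receive chemicals for 48 h at eight half-log concentrations, highest 100 uM, in 0.5% DMSO. Expression is measured by TaqMan qRT-PCR and normalized to ACTB, GAPDH and POLR2A.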

Read-out in experiment [5]: ABC Transporter (ABCC3), ABCC3 (gene 8714)
Put plainly: LTEA_HepaRG_ABCC3: Life Technologies and Expression Analysis (LTEA) Assay for ABC Transporter (ABCC3) using HepaRG (AID 2283462). An outline of the steps:
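Transcriptional change of ABCC3 in HepaRG after 48 h treatment, determined by qRT-PCR normalized to endogenous controls. Concentrations spanned eight half-log steps to 100 uM in 0.5% DMSO.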

Read-out in experiment [6]: ABC Transporter (ABCB11), ABCB11 (gene 8647)
Description: LTEA_HepaRG_ABCB11: Life Technologies and Expression Analysis (LTEA) Assay for ABC Transporter (ABCB11) using HepaRG (AID 2283463). The procedure, abridged:
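ABCB11 transcript levels quantified by TaqMan qRT-PCR against three housekeeping genes after 48 h chemical exposure of HepaRG cultures. Concentrations up to 100 uM in half-log steps, 0.5% DMSO vehicle; both induction and suppression scored.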

Read-out in experiment [7]: ABC Transporter (ABCC2), ABCC2 (gene 1244)
Description: LTEA_HepaRG_ABCC2: Life Technologies and Expression Analysis (LTEA) Assay for ABC Transporter (ABCC2) using HepaRG (AID 2283464). An outline of the steps:
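After plating and 48 h culture, HepaRG medium is replaced with serum-free induction medium and chemicals are added (8 concentrations, max 100 uM, 0.5% DMSO) for 48 h. Total RNA then undergoes qRT-PCR for ABCC2 with housekeeping normalization.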

Read-out in experiment [8]: Broad substrate specificity ATP-binding cassette transporter ABCG2 (Homo sapiens) (UniProt Q9UNQ0)
Description: LTEA_HepaRG_ABCG2: Life Technologies and Expression Analysis (LTEA) Assay for ABC Transporter (ABCG2) using HepaRG (AID 2283465). The procedure, abridged:
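ABCG2 transcript was quantified by TaqMan qRT-PCR against three housekeeping genes in HepaRG cells. Cells were treated in duplicate for 48 h across an 8-point half-log series up to 100 uM, with 0.5% DMSO vehicle. Gain or loss versus DMSO was fit.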

Read-out in experiment [9]: ATP-citrate lyase (ACLY), ACLY (gene 47)
Description: LTEA_HepaRG_ACLY: Life Technologies and Expression Analysis (LTEA) Assay for ATP-citrate lyase (ACLY) using HepaRG (AID 2283466). The procedure, abridged: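 ACLY mRNA quantified by qRT-PCR on Fluidigm arrays against three housekeeping genes, after 48 h chemical treatment of HepaRG cells (top concentration 100 uM, half-log steps, 0.5% DMSO vehicle). Up- or down-regulation fitted relative to DMSO.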

Read-out in experiment [10]: Peroxisomal acyl-coenzyme A oxidase 1 (ACOX1) gene, ACOX1 (gene 51)
Put plainly: LTEA_HepaRG_ACOX1: Life Technologies and Expression Analysis (LTEA) Assay for Peroxisomal acyl-coenzyme A oxidase 1 (ACOX1) gene using HepaRG (AID 2283467). The procedure, abridged:
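ACOX1 transcript levels were quantified by TaqMan qRT-PCR against three housekeeping genes after 48 h chemical exposure of differentiated human HepaRG cells. Exposure used eight half-log steps topping at 100 uM, 0.5% DMSO vehicle, in duplicate. Bidirectional curve fits were made relative to DMSO.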

Broad substrate specificity ATP-binding cassette transporter ABCG2 (Homo sapiens), sequence (Q9UNQ0 whole entry, looked up): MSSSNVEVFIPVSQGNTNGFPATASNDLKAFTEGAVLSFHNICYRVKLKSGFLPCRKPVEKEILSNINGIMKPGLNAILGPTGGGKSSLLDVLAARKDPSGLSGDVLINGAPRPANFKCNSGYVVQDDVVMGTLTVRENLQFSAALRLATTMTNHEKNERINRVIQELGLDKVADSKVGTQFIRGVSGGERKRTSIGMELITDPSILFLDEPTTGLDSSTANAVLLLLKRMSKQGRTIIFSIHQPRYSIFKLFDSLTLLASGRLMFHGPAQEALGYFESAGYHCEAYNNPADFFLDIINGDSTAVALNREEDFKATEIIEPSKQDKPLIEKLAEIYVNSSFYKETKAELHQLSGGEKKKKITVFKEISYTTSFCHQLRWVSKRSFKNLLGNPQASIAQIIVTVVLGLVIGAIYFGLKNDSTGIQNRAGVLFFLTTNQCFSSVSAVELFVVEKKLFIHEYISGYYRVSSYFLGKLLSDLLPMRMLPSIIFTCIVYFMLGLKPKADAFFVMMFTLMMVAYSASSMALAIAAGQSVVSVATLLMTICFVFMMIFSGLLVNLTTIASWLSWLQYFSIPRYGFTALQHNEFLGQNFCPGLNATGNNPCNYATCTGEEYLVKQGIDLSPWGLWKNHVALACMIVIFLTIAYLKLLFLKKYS

Turning to `C#CCOS(=O)OC1CCCCC1Oc1ccc(C(C)(C)C)cc1` (configuration not stated), the AC50 in experiment [1] was 50 µM (active); in experiment [3], 50 µM (active); in experiment [4], 14.9 µM (active); in experiment [6] it was 23.2 µM (active); in experiment [7] it was 23.6 µM (active); in experiment [8], 50 µM (active). In addition, the half-maximal activity concentration (AC50) in experiment [9] is 35 µM (active). Further, the compound was called inactive in [2] and in experiment [5].

In the case of `Cc1cc(Cl)ccc1OCC(=O)O`, the compound was called inactive in [1], in experiment [2], in [3], in [4], in experiment [5] and in experiment [7]. Moreover, the outcome in experiment [9] was inactive. Moreover, the AC50 in [6] was 50 µM (active).

With `CC1=C(C(=O)Nc2ccccc2)SCCO1`, the outcome in experiment [1], in [3], in [5], in experiment [7] and in experiment [9] was inactive. Moreover, the AC50 in experiment [2], in experiment [4] and in experiment [6] was 50 µM (active) in each case.

As for `CCON=C(CC)C1=C(O)CC(c2c(C)cc(C)cc2C)CC1=O` (configuration not stated), the call in experiment [1], in experiment [2], in [4], in experiment [5], in [6] and in [9] was inactive. Moreover, the AC50 in [3] and in experiment [7] was 50 µM (active) each time.

As to `C=CCC1=C(C)[C@@H](OC(=O)[C@@H]2[C@@H](C=C(C)C)C2(C)C)CC1=O`, the call in [1], in [2], in experiment [4], in [7], in [8] and in experiment [9] was inactive. Further, the outcome in experiment [10] was inactive. Further, the results for the AC50 in experiment [3], in experiment [5] and in experiment [6] were 0.086 µM (active), 74.2 µM (active) and 50 µM (active), respectively.

Turning to `CS/C(C)=N/OC(=O)N(C)SN(C)C(=O)O/N=C(\C)SC`, the compound was classed as inactive in experiment [1], in [2], in experiment [3], in [4], in [5] and in experiment [7]. In experiment [9], the compound was called inactive. Also, in experiment [6], the half-maximal activity concentration (AC50) was 33.6 µM (active).

`OC(c1ccc(Cl)cc1)(c1cncnc1)c1ccccc1Cl` (configuration not stated): the concentration at half-maximal activity (AC50) in experiment [1] was 72.4 µM (active); in experiment [3], 28.5 µM (active); in [4] it was 66.2 µM (active); in experiment [6] it was 89.4 µM (active); in experiment [7], 2.46 µM (active); in experiment [9], 12.6 µM (active). The result in experiment [2], in [5] and in experiment [8] was inactive.

On to `N#CC(CCc1ccc(Cl)cc1)(Cn1cncn1)c1ccccc1` (configuration not stated), for which the concentration at half-maximal activity (AC50) in [1] was 74.7 µM (active); in [5], 12.5 µM (active); in [6] it was 72.3 µM (active); in experiment [7], 50 µM (active); in [9], 12.9 µM (active). The compound was classed as inactive in [2], in experiment [3] and in experiment [4].

Consider `CCc1nn(C)c(C(=O)NCc2ccc(C(C)(C)C)cc2)c1Cl`, for which the AC50 was 12 µM (active) in experiment [1]; 0.296 µM (active) in experiment [5]; 0.877 µM (active) in experiment [6]; 14.3 µM (active) in experiment [7]; 0.502 µM (active) in [9]. Further, the compound was called inactive in experiment [2], in [3] and in experiment [4].

Regarding `CCCCOC(=O)c1ccccc1C(=O)OCCCC`, the compound was called inactive in experiment [1], in experiment [2], in experiment [3], in experiment [4], in experiment [5] and in [6]. Further, the outcome in experiment [7] and in [9] was inactive.

As to `N#Cc1nn(-c2c(Cl)cc(C(F)(F)F)cc2Cl)c(N)c1S(=O)C(F)(F)F` (configuration not stated), the AC50 was 74.2 µM (active) in experiment [1]; 11.4 µM (active) in experiment [3]; 90.7 µM (active) in experiment [4]; 27.8 µM (active) in [6]; 23.5 µM (active) in experiment [8]. In addition, the result in experiment [2], in [5], in experiment [7] and in [9] was inactive.

Turning to `CNC(=O)ON=CC(C)(C)SC`, the compound was classed as inactive in experiment [1], in [2], in [3], in experiment [4], in experiment [5] and in experiment [6]. Also, the result in experiment [7] and in [9] was inactive.

On to `CO/C=C(/C(=O)OC)c1ccccc1Oc1cc(Oc2ccccc2C#N)ncn1`, for which the concentration at half-maximal activity (AC50) is 87.3 µM (active) and 74.6 µM (active) and 95.4 µM (active) in experiment [1]; 23.5 µM (active) in experiment [3]; 94.1 µM (active) and 82.7 µM (active) and 84.7 µM (active) in experiment [4]; 22.1 µM (active) and 26.1 µM (active) in [5]; 45.4 µM (active) and 63 µM (active) and 40.5 µM (active) in experiment [6]; 86.9 µM (active) and 83.9 µM (active) in experiment [7]. Also, the compound was called inactive in [2], in experiment [3], in [5], in [7] and in [9].
